# Assay results reported in PubChem BioAssay (EPA / NIEHS).
# Results filed as inconclusive are left out. The source made the active and inactive calls. How the source made its calls, unless noted: active means hit-call score of the fitted dose curve at least 0.9, where 1 is the maximum; inconclusive means response in the unintended direction; inactive means score below 0.9.
# Assays:
# [1] = biological target: human Peripheral-type Benzodiazepine Receptor (PBR), TSPO (gene 706) (UniProt P30536); test: NVS_MP_hPBR: NovaScreen (NVS) Membrane Protein Assay for human Peripheral-type Benzodiazepine Receptor (PBR) (AID 2283331);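 further: hits reduce radioligand binding relative to DMSO baseline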
# Chain of human Peripheral-type Benzodiazepine Receptor (PBR), TSPO (gene 706) (P30536 whole entry, looked up): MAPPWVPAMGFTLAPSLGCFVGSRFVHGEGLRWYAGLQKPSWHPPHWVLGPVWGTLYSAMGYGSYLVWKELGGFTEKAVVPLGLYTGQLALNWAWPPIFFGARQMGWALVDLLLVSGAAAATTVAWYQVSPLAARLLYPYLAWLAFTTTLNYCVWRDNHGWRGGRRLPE
# Summary of the method: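 Using human colon-derived membranes, this one-endpoint binding test reads radioligand loss by scintillation after 1 h. Screening started at 25 uM in duplicate, with positive and negative controls on every plate, and actives moved to dose series.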
# [2] = biological target: rat Gamma-Aminobutyric Acid Type A Receptor, Non-Selective (GABAR-NonSelective), Gabra1 (gene 29705) (UniProt P62813); test: NVS_LGIC_rGABAR_NonSelective: NovaScreen (NVS) Ligand-Gated Ion Channel Assay for rat Gamma-Aminobutyric Acid Type A Receptor, Non-Selective (GABAR-NonSelective) (AID 2283326)
# Chain of rat Gamma-Aminobutyric Acid Type A Receptor, Non-Selective (GABAR-NonSelective), Gabra1 (gene 29705) (P62813 whole entry, looked up): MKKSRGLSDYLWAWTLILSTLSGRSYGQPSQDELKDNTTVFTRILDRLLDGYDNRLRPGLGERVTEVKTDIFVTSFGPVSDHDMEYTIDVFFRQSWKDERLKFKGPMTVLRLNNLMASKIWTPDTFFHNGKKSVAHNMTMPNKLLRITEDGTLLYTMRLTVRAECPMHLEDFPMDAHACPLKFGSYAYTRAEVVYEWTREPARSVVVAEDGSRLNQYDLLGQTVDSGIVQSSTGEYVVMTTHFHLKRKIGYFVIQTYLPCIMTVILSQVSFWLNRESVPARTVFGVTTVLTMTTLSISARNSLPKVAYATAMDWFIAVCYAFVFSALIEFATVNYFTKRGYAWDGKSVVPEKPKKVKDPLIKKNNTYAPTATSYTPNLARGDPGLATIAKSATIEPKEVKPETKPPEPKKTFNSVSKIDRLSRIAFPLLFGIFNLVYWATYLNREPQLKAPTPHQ
# Summary of the method: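 Compounds were first screened in duplicate at 25 uM, with actives run as singleton concentration series (max 50 uM). Binding of a radioligand to rat whole-brain GABA-A preparation was measured by filtration and scintillation counting after 1 h, DMSO baseline.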
# [3] = NVS_IC_rCaBTZCHL: NovaScreen (NVS) Ion Channel Assay for Calcium Channel, Type L, Benzothiazepine Site (CaBTZCHL) (AID 2283337)
# Summary of the method: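 Rat cortical membrane preparation incubated 1.5 h with compound and benzothiazepine-site radioligand; loss of filter-bound counts versus DMSO marks displacement. Initial duplicate testing at 25 uM, actives followed up in concentration series.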
# [4] = biological target: rat Glutamate, NMDA Agonist Site (GluNMDA), Grin1 (gene 24408) (UniProt P35439); test: NVS_LGIC_rGluNMDA_Agonist: NovaScreen (NVS) Ligand-Gated Ion Channel Assay for rat Glutamate, NMDA Agonist Site (GluNMDA) (AID 2283327)
# Summary of the method: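 Radioligand displacement at the agonist site on rat forebrain membrane preparations, read by filter scintillation after 1 h. Chemicals were first run at 25 uM in duplicate; those passing threshold were titrated to a 50 uM maximum.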
# [5] = biological target: Voltage-gated inwardly rectifying potassium channel KCNH2 (Homo sapiens) (UniProt Q12809); test: NVS_IC_hKhERGCh: NovaScreen (NVS) Ion Channel Assay for human Potassium Channel ERG (KhERGCh) (AID 2283333)
# Chain of Voltage-gated inwardly rectifying potassium channel KCNH2 (Homo sapiens) (Q12809 whole entry, looked up): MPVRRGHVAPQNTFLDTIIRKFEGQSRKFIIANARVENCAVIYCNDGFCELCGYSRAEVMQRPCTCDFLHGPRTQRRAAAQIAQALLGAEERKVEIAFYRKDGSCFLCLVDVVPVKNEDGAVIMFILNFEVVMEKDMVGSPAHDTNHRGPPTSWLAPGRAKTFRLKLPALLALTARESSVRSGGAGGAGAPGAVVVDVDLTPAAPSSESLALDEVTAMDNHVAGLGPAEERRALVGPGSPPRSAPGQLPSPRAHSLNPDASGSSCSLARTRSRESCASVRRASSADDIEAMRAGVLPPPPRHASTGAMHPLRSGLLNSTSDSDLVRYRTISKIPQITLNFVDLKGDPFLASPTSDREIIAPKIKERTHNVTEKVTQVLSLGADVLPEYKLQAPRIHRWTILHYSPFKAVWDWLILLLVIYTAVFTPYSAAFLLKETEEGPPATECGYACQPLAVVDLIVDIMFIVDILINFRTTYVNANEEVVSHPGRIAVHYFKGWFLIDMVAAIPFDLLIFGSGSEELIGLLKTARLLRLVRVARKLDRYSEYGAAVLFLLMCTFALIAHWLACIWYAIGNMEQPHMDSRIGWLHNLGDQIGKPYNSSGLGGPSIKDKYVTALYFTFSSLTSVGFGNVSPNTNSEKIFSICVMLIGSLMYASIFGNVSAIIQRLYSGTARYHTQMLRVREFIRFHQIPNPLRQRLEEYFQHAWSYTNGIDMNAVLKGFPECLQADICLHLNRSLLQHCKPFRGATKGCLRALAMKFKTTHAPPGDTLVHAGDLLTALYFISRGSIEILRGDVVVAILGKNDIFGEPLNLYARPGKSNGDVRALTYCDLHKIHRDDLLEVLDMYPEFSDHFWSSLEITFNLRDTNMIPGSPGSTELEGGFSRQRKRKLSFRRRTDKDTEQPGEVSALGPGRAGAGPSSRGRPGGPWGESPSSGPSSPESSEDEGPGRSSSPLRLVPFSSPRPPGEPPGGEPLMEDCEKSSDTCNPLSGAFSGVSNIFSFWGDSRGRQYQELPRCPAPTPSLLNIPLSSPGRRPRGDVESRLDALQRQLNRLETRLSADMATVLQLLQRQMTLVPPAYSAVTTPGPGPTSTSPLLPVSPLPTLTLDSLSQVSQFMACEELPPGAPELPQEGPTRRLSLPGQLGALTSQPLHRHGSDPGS
# Summary of the method: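 Membranes from CHO cells expressing human ERG; displacement of radioligand measured by filtration and scintillation after 0.75 h. Single-concentration duplicate screen at 25 uM, then concentration-response for actives; DMSO baseline.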
# [6] = biological target: rat Peripheral-type Benzodiazepine Receptor (PBR), Tspo (gene 24230) (UniProt P16257); test: NVS_MP_rPBR: NovaScreen (NVS) Membrane Protein Assay for rat Peripheral-type Benzodiazepine Receptor (PBR) (AID 2283335)
# Chain of rat Peripheral-type Benzodiazepine Receptor (PBR), Tspo (gene 24230) (P16257 whole entry, looked up): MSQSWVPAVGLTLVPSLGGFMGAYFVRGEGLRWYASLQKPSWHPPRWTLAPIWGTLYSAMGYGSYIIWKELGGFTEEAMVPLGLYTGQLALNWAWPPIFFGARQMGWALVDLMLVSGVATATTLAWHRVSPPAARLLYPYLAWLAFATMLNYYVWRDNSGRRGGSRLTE
# Summary of the method: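 Competitive displacement of specific radioligand from rat kidney membrane PBR, read by filtration and scintillation after 1 h. Compounds first tested at 25 uM in duplicate, then in concentration series; signal loss relative to DMSO.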
# [7] = biological target: Glutamate receptor ionotropic, kainate 1 (Rattus norvegicus) (UniProt P22756); test: NVS_IC_rKAR: NovaScreen (NVS) Ion Channel Assay for rat Kainic Acid Receptors (KAR) (AID 2283334; active means hit-call score of the fitted dose curve at least 0.9, where 1 is the maximum; inactive means score below 0.9)
# Chain of Glutamate receptor ionotropic, kainate 1 (Rattus norvegicus) (P22756 whole entry, looked up): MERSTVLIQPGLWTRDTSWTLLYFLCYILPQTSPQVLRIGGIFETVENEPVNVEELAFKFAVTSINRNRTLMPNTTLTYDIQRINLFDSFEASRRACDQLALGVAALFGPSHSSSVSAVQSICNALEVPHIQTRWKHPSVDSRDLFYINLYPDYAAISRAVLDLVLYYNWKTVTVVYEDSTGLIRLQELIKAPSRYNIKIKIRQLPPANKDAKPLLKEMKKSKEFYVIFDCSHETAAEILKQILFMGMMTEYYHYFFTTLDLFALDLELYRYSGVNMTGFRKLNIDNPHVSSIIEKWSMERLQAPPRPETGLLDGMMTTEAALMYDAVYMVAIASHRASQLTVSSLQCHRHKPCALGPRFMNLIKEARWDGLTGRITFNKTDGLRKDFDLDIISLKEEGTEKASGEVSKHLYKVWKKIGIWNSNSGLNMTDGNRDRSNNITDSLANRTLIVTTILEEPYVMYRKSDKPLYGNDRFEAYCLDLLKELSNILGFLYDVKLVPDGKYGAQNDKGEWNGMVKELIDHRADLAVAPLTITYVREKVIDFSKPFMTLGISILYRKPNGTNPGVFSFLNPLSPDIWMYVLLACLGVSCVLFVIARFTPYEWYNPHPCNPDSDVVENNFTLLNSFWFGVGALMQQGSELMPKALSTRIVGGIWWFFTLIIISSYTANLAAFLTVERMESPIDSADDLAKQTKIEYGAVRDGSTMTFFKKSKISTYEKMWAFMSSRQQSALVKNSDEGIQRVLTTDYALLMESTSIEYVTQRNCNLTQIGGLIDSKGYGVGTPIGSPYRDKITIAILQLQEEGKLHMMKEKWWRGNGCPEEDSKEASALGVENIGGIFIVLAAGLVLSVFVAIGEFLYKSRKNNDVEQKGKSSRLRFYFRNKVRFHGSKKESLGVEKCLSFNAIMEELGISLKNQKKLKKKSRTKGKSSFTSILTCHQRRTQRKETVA
# Summary of the method: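 Rat forebrain membrane preparation incubated 1 h with radioligand and test chemical; bound signal read by filtration and scintillation. Single-concentration screen at 25 uM, then concentration series to 50 uM maximum.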
# [8] = biological target: human Androgen Receptor (AR), AR (gene 367) (UniProt P10275); test: NVS_NR_hAR: NovaScreen (NVS) Nuclear Receptor Binding Assay for human Androgen Receptor (AR) (AID 2283332)
# Chain of human Androgen Receptor (AR), AR (gene 367) (P10275 whole entry, looked up): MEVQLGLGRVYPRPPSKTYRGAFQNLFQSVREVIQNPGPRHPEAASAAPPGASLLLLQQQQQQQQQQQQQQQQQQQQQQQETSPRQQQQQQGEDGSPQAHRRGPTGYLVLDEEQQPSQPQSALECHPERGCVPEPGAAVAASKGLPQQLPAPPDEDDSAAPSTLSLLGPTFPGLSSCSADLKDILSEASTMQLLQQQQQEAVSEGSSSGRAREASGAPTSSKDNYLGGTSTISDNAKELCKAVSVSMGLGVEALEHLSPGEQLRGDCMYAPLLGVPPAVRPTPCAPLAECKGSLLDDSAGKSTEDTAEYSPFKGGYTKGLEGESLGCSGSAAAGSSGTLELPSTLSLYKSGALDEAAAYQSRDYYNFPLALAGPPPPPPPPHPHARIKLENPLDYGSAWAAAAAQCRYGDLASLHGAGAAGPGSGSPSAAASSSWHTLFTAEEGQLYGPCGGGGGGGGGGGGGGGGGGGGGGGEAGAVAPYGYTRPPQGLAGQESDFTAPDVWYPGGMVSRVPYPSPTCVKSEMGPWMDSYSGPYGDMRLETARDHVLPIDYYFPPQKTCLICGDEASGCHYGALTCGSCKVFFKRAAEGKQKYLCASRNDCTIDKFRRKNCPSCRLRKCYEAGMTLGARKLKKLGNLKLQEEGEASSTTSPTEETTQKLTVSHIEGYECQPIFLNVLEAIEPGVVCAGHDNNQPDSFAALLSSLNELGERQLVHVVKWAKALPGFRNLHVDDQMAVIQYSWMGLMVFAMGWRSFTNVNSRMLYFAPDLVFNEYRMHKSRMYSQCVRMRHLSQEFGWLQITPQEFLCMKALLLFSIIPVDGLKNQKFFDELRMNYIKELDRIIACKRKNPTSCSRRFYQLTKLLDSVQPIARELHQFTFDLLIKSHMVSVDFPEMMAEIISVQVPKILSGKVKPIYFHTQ
# Summary of the method: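 Actives from a duplicate 25 uM single-point screen went on to concentration series. Read-out after 20 h was scintillation counting of displaced radioligand in LnCAP extract, with DMSO as baseline.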
# [9] = biological target: Small conductance calcium-activated potassium channel protein 1 (Rattus norvegicus) (UniProt P70606); test: NVS_IC_rKCaCh: NovaScreen (NVS) Ion Channel Assay for rat Potassium Channel, Ca2+ Act., VI (KCaCh) (AID 2283336)
# Chain of Small conductance calcium-activated potassium channel protein 1 (Rattus norvegicus) (P70606 whole entry, looked up): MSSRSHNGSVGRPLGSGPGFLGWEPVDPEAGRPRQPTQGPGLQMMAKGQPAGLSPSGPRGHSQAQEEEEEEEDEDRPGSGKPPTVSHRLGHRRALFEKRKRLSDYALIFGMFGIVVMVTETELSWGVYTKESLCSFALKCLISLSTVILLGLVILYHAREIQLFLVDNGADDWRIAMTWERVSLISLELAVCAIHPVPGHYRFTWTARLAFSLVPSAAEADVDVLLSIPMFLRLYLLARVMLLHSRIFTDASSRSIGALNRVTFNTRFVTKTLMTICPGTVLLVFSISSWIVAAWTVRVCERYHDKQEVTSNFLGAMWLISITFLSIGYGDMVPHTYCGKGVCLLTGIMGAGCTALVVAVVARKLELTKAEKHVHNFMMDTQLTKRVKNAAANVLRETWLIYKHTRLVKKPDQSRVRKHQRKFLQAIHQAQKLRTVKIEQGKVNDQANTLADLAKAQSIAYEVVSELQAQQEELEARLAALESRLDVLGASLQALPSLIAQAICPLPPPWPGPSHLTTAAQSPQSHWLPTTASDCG
# Summary of the method: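 Filter-based scintillation counting of radioligand bound to rat forebrain membrane preparations, measured 1 h after compound addition. Primary screen used 25 uM in duplicate, with concentration-response follow-up; signal decrease relative to DMSO marks activity.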
# [10] = biological target: rat Thyrotropin Releasing Hormone Receptor (TRH), Trhr (gene 25570) (UniProt Q01717); test: NVS_GPCR_rTRH: NovaScreen (NVS) G Protein-Coupled Receptor Assay for rat Thyrotropin Releasing Hormone Receptor (TRH) (AID 2283329);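 further: hit means lower bound tracer signal versus DMSO baseline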
# Chain of rat Thyrotropin Releasing Hormone Receptor (TRH), Trhr (gene 25570) (Q01717 whole entry, looked up): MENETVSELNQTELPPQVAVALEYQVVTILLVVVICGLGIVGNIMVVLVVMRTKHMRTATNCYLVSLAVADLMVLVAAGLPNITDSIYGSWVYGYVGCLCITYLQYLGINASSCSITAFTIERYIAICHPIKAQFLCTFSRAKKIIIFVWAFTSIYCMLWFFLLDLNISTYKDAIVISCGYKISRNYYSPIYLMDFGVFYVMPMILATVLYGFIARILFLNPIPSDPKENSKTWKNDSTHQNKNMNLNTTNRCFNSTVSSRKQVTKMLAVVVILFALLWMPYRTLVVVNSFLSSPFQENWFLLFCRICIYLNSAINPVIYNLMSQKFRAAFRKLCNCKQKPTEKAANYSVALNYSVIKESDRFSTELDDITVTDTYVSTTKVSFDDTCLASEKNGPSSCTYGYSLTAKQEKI
# Experimental: NVS_GPCR_rTRH is a biochemical, single-readout assay that uses extracted gene-proteins from Rat forebrain membranes in a tissue-based cell-free assay. Measurements were taken 4 hours after chemical dosing in a 48-well plate.NVS_GPCR_rTRH is one of one assay component(s) measured or calculated from the NVS_GPCR_rTRH assay. It is designed to make measurements of radioligand binding, a form of binding reporter, as detected with scintillation counting signals by Filter-based radiodetection technology.Data from the assay component NVS_GPCR_rTRH was analyzed into 1 assay endpoint. This assay endpoint, NVS_GPCR_rTRH, was analyzed in the positive analysis fitting direction relative to DMSO as the negative control and baseline of activity. Using a type of binding reporter, loss-of-signal activity can be used to understand changes in the binding as they relate to the gene Trhr. Furthermore, this assay endpoint can be referred to as a primary readout, because the performed assay has only produced 1 assay endpoint. To generalize the intended target to other relatable targets, this assay endpoint is annotated to the gpcr intended target family, where the subfamily is rhodopsin-like receptor.
# Binding assays used specific radioligands (tritiated, iodinated) with non-radioactive competitive displacement ligands in agonist or antagonist protocols (as indicated) and various reference compounds and inhibitors to titrate specific binding to receptors and transporters. Most enzyme assays (CYPs, kinases, phosphatases, proteases, HDACs) used recombinant protein and specific substrates (fluorescence mostly, some colorimetric and radioactive) and inhibitors, followed by a biochemical separation of substrate and product. All assays for the biochemical HTS were initially run in duplicate at a single concentration (10 uM for CYP450 assays and 25 uM for all others). […] Each assay was run with positive and negative controls, and concurrent controls on every plate. The follow-up (secondary) screen tested active chemical-pairs in concentration series, as well as a few additional assays not tested in the primary screen, some selected negative inactives, and several cases re-run in the concentration series for confirmatory purposes.
compound,measurement,setting,value
CC(C)(O)c1coc(S(=O)(=O)NC(=O)Nc2c3c(cc4c2CCC4)CCC3)c1,outcome,[1],inactive
CCN(C(=O)c1cc(C)cc(OC[C@H](C)Nc2ccncc2)c1)C(C)C,AC50,[2],1.13 µM (active)
same,AC50,[1],12.5 µM (active)
same,AC50,[3],6.56 µM (active)
Fc1ccccc1[C@@H](F)COC1CCC(Nc2ncnc3[nH]ncc23)CC1 (some centres not stated),AC50,[4],0.616 µM (active)
CC(C)CC(C)(O)C#CC(C)(O)CC(C)C (configuration not stated),outcome,[5],inactive
CC[C@H]1CC[C@H](NCc2cc3c(cc2OC)[C@H]2C[C@H]2C(=O)N3C)[C@H](c2ccccc2)N1,AC50,[3],3.79 µM (active)
Cc1c(-c2cccnc2)c2ccccc2n1CCCCC(=O)O,AC50,[6],9.13 µM (active)
CC(C)CCO,AC50,[1],15.8 µM (active)
O=c1[nH]c2ccc(S(=O)CCN3CCC(Cc4ccc(F)cc4)CC3)cc2o1 (configuration not stated),outcome,[4],inactive
same,outcome,[7],inactive
O=C(O)c1cccc(N(Cc2cccnc2)c2ccc(OC(F)F)c(OC(F)F)c2)c1,outcome,[1],inactive
same,AC50,[8],0.0186 µM (active)
COc1cccc(-c2ccc(/C=C\CN3CCCCCC3)cc2Cl)c1,outcome,[2],inactive
same,AC50,[1],7.83 µM (active)
same,AC50,[5],5.95 µM (active)
same,AC50,[6],8.04 µM (active)
same,outcome,[9],inactive
same,AC50,[3],0.665 µM (active)
Cc1[nH]cnc1C[C@H]1CCc2c(C)c3ccccc3n2C1=O,outcome,[10],inactive
same,outcome,[1],inactive
same,AC50,[5],4.76 µM (active)
same,outcome,[3],inactive
COCCOc1cc2cc(C(=O)NC3CCN(C(C)C)CC3)n(CC(=O)Nc3ccc(Cl)cn3)c2cn1,outcome,[2],inactive
same,AC50,[3],5.21 µM (active)
CNCc1ccc(NC(=O)c2c[nH]c3c2C(=O)CCC3)cc1,outcome,[2],inactive
O=C(O)CC(O)C(=O)O (configuration not stated),outcome,[9],inactive
CCCN(C1CCN(C(=O)C2CCNCC2)CC1)[C@@H]1CCc2ccc(OC)cc2C1,outcome,[3],inactive
On1ccccc1=S,outcome,[7],inactive
CCCCCCc1ccc(O)cc1O,AC50,[8],8.25 µM (active)
O=C(NS(=O)(=O)/C=C/c1ccccc1)c1ccc(F)cc1Cl,AC50,[10],0.0025 µM (active)
O=C(OC[C@H]1O[C@@H](OC(=O)c2cc(O)c(O)c(OC(=O)c3cc(O)c(O)c(O)c3)c2)[C@H](OC(=O)c2cc(O)c(O)c(OC(=O)c3cc(O)c(O)c(O)c3)c2)[C@@H](OC(=O)c2cc(O)c(O)c(OC(=O)c3cc(O)c(O)c(O)c3)c2)[C@@H]1OC(=O)c1cc(O)c(O)c(OC(=O)c2cc(O)c(O)c(O)c2)c1)c1cc(O)c(O)c(OC(=O)c2cc(O)c(O)c(O)c2)c1,AC50,[1],5.11 µM (active)
same,AC50,[6],0.715 µM (active)
O=P(OC(CCl)CCl)(OC(CCl)CCl)OC(CCl)CCl,AC50,[1],2.01 µM (active)
same,AC50,[6],2.36 µM (active)
COc1ccc2sc(C(=O)Nc3nnn[nH]3)c(OC(C)C)c2c1,AC50,[1],25 µM (active)
same,outcome,[7],inactive
same,AC50,[6],25 µM (active)
Nc1ccc(Nc2ccccc2)cc1,AC50,[1],11.2 µM (active)
same,outcome,[5],inactive
COC(=O)CC(=O)OC,outcome,[7],inactive
CCc1cc(SCc2sc(-c3ccc(C(F)(F)F)cc3)nc2CN2CCN(c3ccc(OC)cc3)CC2)ccc1OCC(=O)O,outcome,[1],inactive
same,AC50,[6],1.81 µM (active)
CCOC(=O)c1ccc(C2CCC(NC[C@H](O)COc3ccc(O)c(NS(C)(=O)=O)c3)CC2)cc1 (some centres not stated),AC50,[2],4.64 µM (active)
same,AC50,[5],10.1 µM (active)
same,AC50,[3],7.7 µM (active)
COc1ccc(-n2nc(C(F)F)cc2-c2ccc(S(C)=O)cc2)cc1 (configuration not stated),outcome,[4],inactive
same,outcome,[10],inactive
same,AC50,[6],14.7 µM (active)
Cn1c(=O)cc(Oc2ccc(F)cc2F)c2cnc(NCC(C)(C)O)nc21,AC50,[6],9.69 µM (active)
CCOC(=O)CC(CC(=O)OCC)(OC(C)=O)C(=O)OCC,outcome,[10],inactive
CCn1nc(Cc2ccccc2)cc1C1CCN(C[C@H]2C[C@H](N(C)[C@@H](C(=O)O)C(C)C)C[C@@H]2c2cccc(F)c2)CC1,AC50,[1],8.22 µM (active)
same,outcome,[6],inactive
same,AC50,[3],16.2 µM (active)
CCOCCO,outcome,[9],inactive
CCC(C)(C)C(=O)O[C@H]1C[C@@H](C)C=C2C=C[C@H](C)[C@H](CC[C@@H]3C[C@@H](O)CC(=O)O3)[C@H]21,outcome,[7],inactive
CCOc1cccc(-n2cc(C(=O)N3CCN(c4cc(C(=O)O)c5ccccc5c4)CC3)nc2-c2ccc(C)cc2)c1,AC50,[1],3.71 µM (active)
same,AC50,[6],9.73 µM (active)
Oc1ccc2c(c1)-c1ccccc1C2,AC50,[8],6.89 µM (active)
O=C(O)c1cc(N=Nc2ccc(S(=O)(=O)Nc3ccccn3)cc2)ccc1O,AC50,[6],0.655 µM (active)
CNS(=O)(=O)c1cc(C(=O)N2CCC(CCN3C4CCC3CC(n3c(C)nc5ccccc53)C4)(c3cccc(F)c3)CC2)c(Cl)cc1F (configuration not stated),AC50,[3],7.92 µM (active)
CCOC(=O)COc1ccc2c(c1)CC(NCC(O)c1cccc(Cl)c1)CC2 (configuration not stated),AC50,[5],21.5 µM (active)
